PglD inh: PglD (C. jejuni) enzyme inhibition; inhibition, % at 12.5 µM; 360,000 tested, 0.098% active; purified PglD enzyme, DTNB colorimetric CoA detection; AID 602405; in the data active = inhibition above about 16%, passing the limit was not always enough; inconclusive = no clear call, values can overlap the other calls
NSD2 HMT inh: inhibitors of human histone methyltransferase NSD2; O96028; NSD2 peptide methylation, AlphaScreen, 120 min; inhibition, % at 12.5 µM; 310,000 tested, 0.54% active; AID 743445; in the data active = inhibition above about 50%
CFTR F508del cor: correctors of CFTR F508del function in bronchial epithelial cells; CFBE cells, YFP halide quenching; stimulated with forskolin plus potentiator P3; % fluorescence drop versus neutral controls; activity (quench increase), % at 7.58 µM; 350,000 tested, 0.36% active;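 active = mean added fluorescence quench of at least 8% versus neutral control, with both replicates also reaching 8%; inconclusive = only one of the mean or replicate conditions met; inactive = mean below 8% and not both replicates reaching 8%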;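 also: cells transiently co-express mutant CFTR-F508del with the halide-sensitive YFP; corrector assay measuring rescue of mutant channel to the surface after 24 h compound exposure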
Env fusion inh: blocks HIV Env-driven cell-cell fusion; 360,000 tested, 1.1% active; HeLa-JRFL Env/CEM21 cell fusion, luciferase; inhibition, % at 12.3 µM;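 active = mean replicate inhibition score of at least 50 and every replicate individually at or above 50; inconclusive = only one of the two criteria met; inactive = mean below 50 and not all replicates reaching 50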;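 also: 0% = plate neutral controls and 100% = maraviroc near 300 nM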
ALR H2O2 inh: human ALR oxidase inhibition via reduced H2O2 | purified ALR, DTT oxidation, H2O2 HRP-luminol luminescence | inhibition, % (no concentration beside the values) | AID 485317 | P55789 | 290,000 tested, 3.8% active;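 active = mean replicate inhibition above about 79%, with every replicate also reaching it, limit read from the data; inconclusive = only one of the two criteria met; inactive = mean below limit and not every replicate reaching it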
Target sequence (P55789 whole entry, looked up): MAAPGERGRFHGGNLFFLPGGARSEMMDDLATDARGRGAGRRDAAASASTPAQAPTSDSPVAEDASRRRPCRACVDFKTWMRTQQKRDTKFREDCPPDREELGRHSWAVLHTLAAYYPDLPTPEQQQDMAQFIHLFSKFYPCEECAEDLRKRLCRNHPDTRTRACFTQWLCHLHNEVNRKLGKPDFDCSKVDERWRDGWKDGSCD
Casp6 inh: caspase-6 (human) enzyme inhibition. P55212. purified caspase-6, Z-VEID-R110 cleavage fluorescence. inhibition, % at 12.5 µM. 350,000 tested, 0.53% active;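 active = mean inhibition across replicates at least about 35%, with every replicate also reaching that limit, limit read from the data; inconclusive = only one of the two criteria met; inactive = neither criterion met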;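 also: 0% = median of neutral control wells and 100% = no fluorescence left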
Target sequence (P55212 24-179 limits assumed): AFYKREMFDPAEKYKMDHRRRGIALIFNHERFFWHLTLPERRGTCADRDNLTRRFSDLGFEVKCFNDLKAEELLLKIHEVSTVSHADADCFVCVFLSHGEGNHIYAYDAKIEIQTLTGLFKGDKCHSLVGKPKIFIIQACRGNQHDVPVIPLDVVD
Target sequence (P55212 194-293 limits assumed): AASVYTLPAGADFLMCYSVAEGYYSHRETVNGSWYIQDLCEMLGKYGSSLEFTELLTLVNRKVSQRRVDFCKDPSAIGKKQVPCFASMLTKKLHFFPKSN
Alpha artifact: AlphaScreen assay artifact in NSD2 counter-screen; AC35, µM (series often up to 10 µM), without a hit: at the top dose activity change, negative = signal loss; AlphaScreen artifact counterscreen, preloaded methylated H4 peptide; 1,500 tested, 9.4% active; shares compounds with NSD2 HMT inh; call rule not given here
The depositor's hits bear a star; [ ] = another dose, or the depositor's remark. Rows were chosen to be rich in hits. Some 4.1% of all compounds tested hit in one or more screens of this group.

CCOc1cc(/C=C2\C(=O)NC(=O)N(CCc3ccc(F)cc3)C2=O)ccc1O was read as NSD2 HMT inh 53.5*, CFTR F508del cor 0.4, Env fusion inh 13.5, ALR H2O2 inh -6.3, Casp6 inh 10.2 and Alpha artifact -7.7%.
Cc1ccc(N2C(=O)NC(=O)/C(=C\C=C\c3ccco3)C2=O)cc1 was read as PglD inh -6.0, NSD2 HMT inh 76.2*, CFTR F508del cor -0.7, Env fusion inh -244.8, ALR H2O2 inh 54.6, Casp6 inh 9.1 and Alpha artifact -5.7%.
For CC(=O)NC1=C(N2CC2C)C(=O)C(NC(C)=O)=C(N2CC2C)C1=O (centres undefined) the results were PglD inh 1.4, NSD2 HMT inh 114.6*, CFTR F508del cor 0.2, Env fusion inh inconclusive, Casp6 inh 37.7* and Alpha artifact -3.7%.
For COC(=O)[C@@H]1[C@@H](CO)[C@@H]2Cn3c(ccc(-c4cccc(F)c4)c3=O)[C@H]1N2Cc1ccncc1 the results were PglD inh -3.4, CFTR F508del cor 5.0 and Casp6 inh 0.7.
For COCCCNC(=O)c1c(NC(=O)c2ccco2)n(Cc2ccccc2)c2nc3ccccc3nc12 the results were PglD inh -4.1, NSD2 HMT inh 105.6*, ALR H2O2 inh -34.9 and Alpha artifact 1.9%.
Cc1c(C=C2C(=O)NC(=O)NC2=O)c(=O)n(-c2ccccc2)n1C was read as NSD2 HMT inh 1.0, CFTR F508del cor 1.7, Env fusion inh 9.7 and ALR H2O2 inh 12.2.
`Clc1ccccc1Nc1ncnc(-n2cccc2)n1` gave PglD inh 1.9, NSD2 HMT inh 128.4*, Env fusion inh -397.0, ALR H2O2 inh 9.7 and Alpha artifact -5.4%.
`Cc1cc(/C=C2\C(=O)NC(=O)N(Cc3ccccc3Cl)C2=O)c(C)n1-c1ccc(C(=O)O)cc1` gave NSD2 HMT inh 58.0*, CFTR F508del cor 0.2, Env fusion inh 14.5, ALR H2O2 inh 32.3, Casp6 inh 47.8* and Alpha artifact -8.3%.
CCCCN1C(=O)/C(=C/c2ccc(N3CCCCCC3)cc2)C(=O)NC1=S was read as ALR H2O2 inh 8.6.
Screening CCC(=NCCCN(CC)CC)c1c(O)n(C2CCCCC2)c(=O)[nH]c1=O returned PglD inh 2.5, NSD2 HMT inh 51.4*, Env fusion inh -38.2, ALR H2O2 inh -0.9 and Alpha artifact -7.0%.
For Cc1ccc(N2C(=O)NC(=O)/C(=C\c3ccoc3)C2=O)cc1 the results were PglD inh -6.0, NSD2 HMT inh 25.6, CFTR F508del cor -0.1, Env fusion inh 9.8, ALR H2O2 inh 59.7 and Casp6 inh 30.2.
Screening Nc1c(C(=O)NC2CCCC2)c2nc3ccccc3nc2n1CC1CCCO1 (centres undefined) returned PglD inh -2.2, NSD2 HMT inh 81.7*, Env fusion inh -18.9, ALR H2O2 inh 24.5 and Alpha artifact 26.6%.
Screening COC(=O)[C@@H]1[C@@H](CO)[C@@H]2Cn3c(cccc3=O)[C@H]1N2C(=O)C1CCCC1 returned PglD inh -2.3, CFTR F508del cor 1.6 and Casp6 inh -2.6.
Cc1cc(/C=C2\C(=O)NC(=O)N(Cc3ccccc3)C2=O)c(C)n1-c1ccc(Cl)c(C(=O)O)c1 was read as NSD2 HMT inh 137.1*, CFTR F508del cor -1.2, ALR H2O2 inh 70.0, Casp6 inh 66.1* and Alpha artifact -11.2%.
C/C=C/c1ccc(C2[C@@H]3CN(C(=O)c4cnccn4)C[C@H]2N3)cc1 (some centres undefined) was read as CFTR F508del cor -1.5 and Casp6 inh -0.2.
For COC(=O)[C@H]1[C@H](CO)[C@H]2Cn3c(ccc(-c4ccc(F)cc4)c3=O)[C@@H]1N2C(C)=O the results were PglD inh 0.8, CFTR F508del cor 0.0 and Casp6 inh -4.7.
`COC(=O)[C@@H]1[C@@H](CO)[C@@H]2Cn3c(cccc3=O)[C@H]1N2Cc1nccs1` gave PglD inh 0.9, Env fusion inh -7.2[16.7 µM] and Casp6 inh -0.7.
COC1C(O)C(C)OC(OC2C(Oc3cccc4c(O)c5c(=O)oc6ccc(C)c7c(=O)oc(c34)c5c67)OC(C)C(O)C2O)C1O (centres undefined) was read as NSD2 HMT inh 66.1*, CFTR F508del cor -0.3, Env fusion inh 20.6, Casp6 inh 6.3 and Alpha artifact -12.2%.
O=[N+]([O-])c1ccc(N(CCO)CCO)c2c1no[n+]2[O-] was read as NSD2 HMT inh 134.6*, CFTR F508del cor -11.4, Env fusion inh inactive, Casp6 inh -6.0 and Alpha artifact -1.5%.
`CCCCNC(=O)c1c(N)n(CCCOC)c2nc3ccccc3nc12` gave PglD inh -7.1, NSD2 HMT inh 106.0*, Env fusion inh 14.2 and Alpha artifact 11.1%.
`N#Cc1ccc(-c2ccc([C@@H]3[C@H]4CN(C(=O)Cc5ccccc5)CCCCN4[C@H]3CO)cc2)cc1` gave PglD inh -0.7, CFTR F508del cor 1.6 and Casp6 inh -3.6.
For Nc1ccc(C2(c3ccc(N)cc3)CN3CCC2CC3)cc1 the results were PglD inh 5.1, NSD2 HMT inh 176.4*, ALR H2O2 inh 1.9 and Alpha artifact -16.8%.
`CCN1/C(=C/C=C/C2=[N+](CC)c3ccccc3C2(C)C)C(C)(C)c2ccccc21` gave PglD inh 2.2, NSD2 HMT inh 55.0*, CFTR F508del cor -12.9, Env fusion inh 35.6, Casp6 inh -30.2 and Alpha artifact -10.8%.
CCCC(=O)NC1=C(N2CC2)C(=O)C(NC(=O)CCC)=C(N2CC2)C1=O was read as PglD inh -2.5, NSD2 HMT inh 92.1*, CFTR F508del cor -3.3, Env fusion inh 16.1, Casp6 inh 21.3 and Alpha artifact -1.2%.
For CCN1CCN(CC(c2ccccc2)c2ccccc2)CC1 the results were PglD inh 2.3, NSD2 HMT inh 12.5, CFTR F508del cor 1.0, Env fusion inh -9.7, ALR H2O2 inh -8.8 and Casp6 inh -1.6.
For O=C(Cc1ccccc1)N1CCCCN2[C@H](CO)[C@H](c3ccc(C#CC4(O)CCCC4)cc3)[C@@H]2C1 the results were PglD inh 2.0, CFTR F508del cor -0.2 and Casp6 inh -1.5.
Screening O=C1NC(=O)C(Sc2ccccc2[N+](=O)[O-])C(=O)N1 returned PglD inh -0.5, NSD2 HMT inh 85.4*, CFTR F508del cor 0.7, Env fusion inh -6.7, ALR H2O2 inh 11.0, Casp6 inh 37.7* and Alpha artifact -4.2%.

From PubChem
